Over roughly 16,000 sequences, “rpm ratio (pull-down/input)” has its median near 0.5; the highest 2% begin near 5.5. The full list was thinned out, with the highest values kept by preference.
target: T1, MBP-FoxP3dN (Mus musculus, UniProt Q99JB6 188-423); test: PD-seq (MBP pull-down with sequencing); 20 mM Tris-HCl pH 7.5, 100 mM NaCl, 1.5 mM MgCl2, 0.4 uM protein, 0.1 uM dsDNA library, 30 min, room temperature, amylose pull-down; high values mean tight binding; conditions: protein: recombinant; tags: His6-MBP; chain copies: 2; dsDNA, one strand shown
T1 sequence: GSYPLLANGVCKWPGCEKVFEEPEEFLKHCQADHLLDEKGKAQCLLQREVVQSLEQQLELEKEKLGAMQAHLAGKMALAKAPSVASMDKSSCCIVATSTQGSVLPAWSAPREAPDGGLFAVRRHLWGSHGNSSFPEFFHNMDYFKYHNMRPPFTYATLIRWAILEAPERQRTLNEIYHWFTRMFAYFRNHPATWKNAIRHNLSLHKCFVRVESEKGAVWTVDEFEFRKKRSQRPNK
Outline: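 Binding is the reads-per-million enrichment of pull-down relative to input, pooled across replicates. For this, 0.4 µM His6-MBP-tagged mouse FoxP3 or FoxP1 fragment lacking the N-terminus, made in E. coli, was incubated with 0.1 µM Klenow-filled double-stranded degenerate DNA library for 30 min at room temperature in Tris pH 7.5 buffer with NaCl and MgCl2. Complexes bound to amylose resin were washed three times before proteinase K released the DNA for PCR barcoding and Illumina sequencing.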

Sequence	binding signal
GATGATTGTTCTCCCAGCTGATGAATTTGTATTTTCGAGTAAACAAATTTTCCTAATCTTTCTGTTCAAGCGCCATCTAC	4.85 RPM ratio (pull-down/input)
GATGATTGTTCTCCCAGCTGATGAATTTTGTCTCTCGAGTAAACAAATTTTCCTAATCTTTCTGTTCAAGCGCCATCTAC	2.39 RPM ratio (pull-down/input)
GATGATTGTTCTCCCAGCTGATGAATTTAAGTGCTCGAGTAAACAAATTTTCCTAATCTTTCTGTTCAAGCGCCATCTAC	0.628 RPM ratio (pull-down/input)
GATGATTGTTCTCCCAGCTGATGAATTATAACCGTCGAGTAAACAAATTTTCCTAATCTTTCTGTTCAAGCGCCATCTAC	0.364 RPM ratio (pull-down/input)
GATGATTGTTCTCCCAGCTGATGAATTTTGCGGATCGAGTAAACAAATTTTCCTAATCTTTCTGTTCAAGCGCCATCTAC	0.597 RPM ratio (pull-down/input)
GATGATTGTTCTCCCAGCTGATGAATTTAGTGGGTCGAGTAAACAAATTTTCCTAATCTTTCTGTTCAAGCGCCATCTAC	1.06 RPM ratio (pull-down/input)
GATGATTGTTCTCCCAGCTGATGAATTGCCACTCTCGAGTAAACAAATTTTCCTAATCTTTCTGTTCAAGCGCCATCTAC	1.37 RPM ratio (pull-down/input)
GATGATTGTTCTCCCAGCTGATGAATTGTGCATGTCGAGTAAACAAATTTTCCTAATCTTTCTGTTCAAGCGCCATCTAC	7.05 RPM ratio (pull-down/input)
GATGATTGTTCTCCCAGCTGATGAATTTATTTGCTCGAGTAAACAAATTTTCCTAATCTTTCTGTTCAAGCGCCATCTAC	6.11 RPM ratio (pull-down/input)
GATGATTGTTCTCCCAGCTGATGAATTTTTTACCTCGAGTAAACAAATTTTCCTAATCTTTCTGTTCAAGCGCCATCTAC	0.228 RPM ratio (pull-down/input)
GATGATTGTTCTCCCAGCTGATGAATTGCCTCGGTCGAGTAAACAAATTTTCCTAATCTTTCTGTTCAAGCGCCATCTAC	0.565 RPM ratio (pull-down/input)
GATGATTGTTCTCCCAGCTGATGAATTGTTAGATTCGAGTAAACAAATTTTCCTAATCTTTCTGTTCAAGCGCCATCTAC	0.635 RPM ratio (pull-down/input)
GATGATTGTTCTCCCAGCTGATGAATTCTATTTATCGAGTAAACAAATTTTCCTAATCTTTCTGTTCAAGCGCCATCTAC	6.6 RPM ratio (pull-down/input)
GATGATTGTTCTCCCAGCTGATGAATTTGCGCATTCGAGTAAACAAATTTTCCTAATCTTTCTGTTCAAGCGCCATCTAC	7.07 RPM ratio (pull-down/input)
GATGATTGTTCTCCCAGCTGATGAATTATGGCATTCGAGTAAACAAATTTTCCTAATCTTTCTGTTCAAGCGCCATCTAC	5.55 RPM ratio (pull-down/input)
GATGATTGTTCTCCCAGCTGATGAATTCTTTGCCTCGAGTAAACAAATTTTCCTAATCTTTCTGTTCAAGCGCCATCTAC	0.403 RPM ratio (pull-down/input)
GATGATTGTTCTCCCAGCTGATGAATTGCCATCTTCGAGTAAACAAATTTTCCTAATCTTTCTGTTCAAGCGCCATCTAC	1.07 RPM ratio (pull-down/input)

Sequence	binding signal
GATGATTGTTCTCCCAGCTGATGAATTGTCATTTTCGAGTAAACAAATTTTCCTAATCTTTCTGTTCAAGCGCCATCTAC	0.999 RPM ratio (pull-down/input)
GATGATTGTTCTCCCAGCTGATGAATTTATCTGATCGAGTAAACAAATTTTCCTAATCTTTCTGTTCAAGCGCCATCTAC	0.374 RPM ratio (pull-down/input)
GATGATTGTTCTCCCAGCTGATGAATTTCGCAATTCGAGTAAACAAATTTTCCTAATCTTTCTGTTCAAGCGCCATCTAC	4.55 RPM ratio (pull-down/input)
GATGATTGTTCTCCCAGCTGATGAATTCAGCGCCTCGAGTAAACAAATTTTCCTAATCTTTCTGTTCAAGCGCCATCTAC	1.17 RPM ratio (pull-down/input)
GATGATTGTTCTCCCAGCTGATGAATTTGCGAATTCGAGTAAACAAATTTTCCTAATCTTTCTGTTCAAGCGCCATCTAC	1.18 RPM ratio (pull-down/input)
GATGATTGTTCTCCCAGCTGATGAATTCTTGTCATCGAGTAAACAAATTTTCCTAATCTTTCTGTTCAAGCGCCATCTAC	0.625 RPM ratio (pull-down/input)
GATGATTGTTCTCCCAGCTGATGAATTCAGTAACTCGAGTAAACAAATTTTCCTAATCTTTCTGTTCAAGCGCCATCTAC	1.34 RPM ratio (pull-down/input)
GATGATTGTTCTCCCAGCTGATGAATTTGTTTGATCGAGTAAACAAATTTTCCTAATCTTTCTGTTCAAGCGCCATCTAC	5.99 RPM ratio (pull-down/input)
GATGATTGTTCTCCCAGCTGATGAATTAAGGGCCTCGAGTAAACAAATTTTCCTAATCTTTCTGTTCAAGCGCCATCTAC	0.451 RPM ratio (pull-down/input)
GATGATTGTTCTCCCAGCTGATGAATTTTGTTCGTCGAGTAAACAAATTTTCCTAATCTTTCTGTTCAAGCGCCATCTAC	1.45 RPM ratio (pull-down/input)
GATGATTGTTCTCCCAGCTGATGAATTTGTATCATCGAGTAAACAAATTTTCCTAATCTTTCTGTTCAAGCGCCATCTAC	5.48 RPM ratio (pull-down/input)
GATGATTGTTCTCCCAGCTGATGAATTGTCAGAGTCGAGTAAACAAATTTTCCTAATCTTTCTGTTCAAGCGCCATCTAC	0.234 RPM ratio (pull-down/input)
GATGATTGTTCTCCCAGCTGATGAATTTCATACATCGAGTAAACAAATTTTCCTAATCTTTCTGTTCAAGCGCCATCTAC	0.449 RPM ratio (pull-down/input)
GATGATTGTTCTCCCAGCTGATGAATTGTATCTTTCGAGTAAACAAATTTTCCTAATCTTTCTGTTCAAGCGCCATCTAC	1.68 RPM ratio (pull-down/input)
GATGATTGTTCTCCCAGCTGATGAATTTATTATATCGAGTAAACAAATTTTCCTAATCTTTCTGTTCAAGCGCCATCTAC	2.18 RPM ratio (pull-down/input)
GATGATTGTTCTCCCAGCTGATGAATTATTGGAGTCGAGTAAACAAATTTTCCTAATCTTTCTGTTCAAGCGCCATCTAC	0.296 RPM ratio (pull-down/input)
